Each structure is given as a SMILES string. Values joined by “and” are separate entries in the source; they are usually repeats but may differ in a detail not shown here. Equal entries are not always repeated. Where a structure was tested more than once in an assay, its records may differ in their call. Active and inactive are the calls of the source.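 The calls were made as follows, unless noted: active = inhibition above 54%, about 3 SD of non-fluorescent compounds; inactive = the rest.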

In one test the target is AP-2 complex subunit beta (Homo sapiens) (UniProt P63010). The test is described as follows: beta-arrestin/AP2 interaction blockers – biochemical, validation set, GST-AP2 beads, flow cytometry, pilot screen (AID 504541).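 Also: AP2 carries R879A mutation and is captured from E. coli lysate; bead-bound FITC arrestin peptide fluorescence measuring arrestin peptide binding to AP2; 0% = DMSO wells and 100% = excess unlabeled arrestin peptide control.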 Particulars: FITC arrestin peptide, at 10 µM, stronger effect = higher value.
Chain of AP-2 complex subunit beta (Homo sapiens) (P63010 whole entry, looked up, one chain of several): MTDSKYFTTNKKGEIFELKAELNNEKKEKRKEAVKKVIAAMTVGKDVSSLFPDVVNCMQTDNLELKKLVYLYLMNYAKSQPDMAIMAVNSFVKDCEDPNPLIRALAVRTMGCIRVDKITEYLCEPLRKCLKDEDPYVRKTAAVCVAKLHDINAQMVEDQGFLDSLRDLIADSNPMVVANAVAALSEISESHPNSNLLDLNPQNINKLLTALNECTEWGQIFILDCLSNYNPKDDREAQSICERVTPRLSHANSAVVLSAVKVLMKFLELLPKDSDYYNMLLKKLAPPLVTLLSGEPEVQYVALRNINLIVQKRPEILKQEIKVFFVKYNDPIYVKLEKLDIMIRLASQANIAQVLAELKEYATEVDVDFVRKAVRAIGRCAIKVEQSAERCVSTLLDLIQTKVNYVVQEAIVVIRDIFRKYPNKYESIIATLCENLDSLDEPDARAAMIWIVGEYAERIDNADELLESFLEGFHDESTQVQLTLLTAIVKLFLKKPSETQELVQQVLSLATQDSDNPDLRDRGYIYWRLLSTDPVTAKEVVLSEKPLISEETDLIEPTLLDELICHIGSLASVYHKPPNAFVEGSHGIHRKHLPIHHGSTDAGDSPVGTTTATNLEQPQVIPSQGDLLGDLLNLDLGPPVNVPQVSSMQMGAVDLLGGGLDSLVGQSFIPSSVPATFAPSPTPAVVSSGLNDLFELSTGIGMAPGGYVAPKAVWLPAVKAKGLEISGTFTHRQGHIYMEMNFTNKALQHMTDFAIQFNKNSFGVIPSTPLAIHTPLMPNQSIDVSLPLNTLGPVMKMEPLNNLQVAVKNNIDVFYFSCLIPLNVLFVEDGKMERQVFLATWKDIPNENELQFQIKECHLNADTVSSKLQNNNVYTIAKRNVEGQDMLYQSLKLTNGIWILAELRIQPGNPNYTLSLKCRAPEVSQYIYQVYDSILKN
Consider `CN1C[C@H](CNC(=O)OCc2ccccc2)C[C@@H]2c3cccc4c3c(cn4C)C[C@H]21`, for which the inhibition was -6.87% (inactive).

For the molecule `C[N+]1(C)C2CCC1CC(OC(=O)C(CO)c1ccccc1)C2` (stereo not given), the inhibition is 6.92% (inactive).

In the case of `CCC1(c2ccccc2)C(=O)N(COC)C(=O)N(COC)C1=O`, the inhibition was 10.8% (inactive).

Take `CCn1c(O)c(C(=O)CC2NCCc3ccccc32)c(=O)n(CC)c1=S` (stereo not given): the inhibition is 5.21% (inactive).

`NC(=O)CN1CCCC1=O`: the inhibition was -5.52% (inactive).

For `Cc1ccsc1C(=O)C1CCCN(Cc2cc3ccccc3o2)C1` (stereo not given), the inhibition was 5.6% (inactive).

For `CN1C2CCC1CC(OC(=O)c1ccc(Cl)cc1)C2` (stereo not given), the inhibition was -3.16% (inactive).

For `Cn1c(O)c(C=NCCc2c[nH]c3ccccc23)c(=O)n(C)c1=O`, the inhibition is -3.21% (inactive).

On to `CC12CN3CC(C)(CN(C1)C3c1cccs1)C2=O` (stereo not given), for which the inhibition is -2.92% (inactive).

As for `[N-]=[N+]=CC(=O)OC[C@H](N)C(=O)O`, the inhibition is 4.06% (inactive).

Take `COP(=O)(OC)C(O)C(Cl)(Cl)Cl` (stereo not given): the inhibition is -9.07% (inactive).

Turning to `CC(C)[N+](C)(CCC(C(N)=O)(c1ccccc1)c1ccccc1)C(C)C`, the inhibition was -5.08% (inactive).

On to `C[C@@]1(CO)[C@H](O)CC[C@@]2(C)[C@H]1CC[C@H]1C[C@@H]3C[C@@]12CC[C@]3(O)CO`, for which the inhibition is 54.5% (active).

As for `O=C1CCCC2=C1C(c1cccnc1)Nc1ccccc1N2` (stereo not given), the inhibition was -4.18% (inactive).

As for `O=c1[nH]c(=S)n(-c2ccccc2)c(O)c1/C=N/N1CCCCC1c1cccnc1` (stereo not given), the inhibition is 1.04% (inactive).

For `Clc1ccc(C2NCCc3[nH]cnc32)cc1` (stereo not given), the inhibition was -2.42% (inactive).

For `Cc1ccc(-n2c(C)cc(/C=C3/C(=O)NC(=O)N(C)C3=O)c2C)cc1`, the inhibition was -0.22% (inactive).

Turning to `C[N+]1(C)CCc2cc3c(cc2[C@H]1[C@@H]1OC(=O)c2c1ccc1c2OCO1)OCO3`, the inhibition was 55.1% (active) and -7.04% (inactive).

For `COc1ccc(NC2=NCC(C)S2)cc1` (stereo not given), the inhibition is 5.98% (inactive).

For the molecule `CC12CN3CC(C)(CN(C1)C3c1cccs1)C2O` (stereo not given), the inhibition is 1.53% (inactive).

In the case of `O=C1NCCN2CCCC12` (stereo not given), the inhibition is 4.79% (inactive).

Take `NNC(=O)c1ccc(Cl)cc1`: the inhibition is 3.28% (inactive).

Regarding `CN1CCN(C(=O)OC2c3nccnc3C(=O)N2c2ccc(Cl)cn2)CC1` (stereo not given), the inhibition is 0.51% (inactive).

Take `O=c1[nH]c2ccccc2n1C1CCN(CCCC(c2ccc(F)cc2)c2ccc(F)cc2)CC1`: the inhibition is -9.19% (inactive).

On to `O=C1NC(=O)C2(Cc3ccccc3N3CCCC32)C(=O)N1c1ccc(Cl)cc1` (stereo not given), for which the inhibition was -2.86% (inactive).

For `CC1CCC[C@H](O)CCCCCc2cc(O)cc(O)c2C(=O)O1` (stereo not given in full), the inhibition was -18.8% (inactive).

Take `O=c1cccc2n1C[C@H]1C[C@@H]2CN2CCCC[C@@H]12`: the inhibition is -2.4% (inactive).

On to `CC(=O)OC1C2CCC1C(N1CCCC1)CC2` (stereo not given), for which the inhibition was -16% (inactive).

Take `CCOc1ccc(C2C(C#N)=C(N)Oc3c2c(=O)oc2ccccc32)cc1` (stereo not given): the inhibition was 22.7% (inactive).

For the molecule `COc1cc2c3cc1Oc1cc(ccc1O)C[C@@H]1c4c(cc(OC)c(O)c4Oc4ccc(cc4)C[C@H]3N(C)CC2)CCN1C`, the inhibition was 19.2% (inactive).

Regarding `CN1CC[C@@]23CCCC[C@@H]2[C@@H]1Cc1ccc(O)cc13`, the inhibition was 9.83% (inactive).

Take `O=c1c2ccccc2[se]n1-c1ccccc1`: the inhibition was 116% (active).

Consider `CC[N+]1(C)CCCC(OC(=O)C(O)(c2ccccc2)c2ccccc2)C1` (stereo not given), for which the inhibition was -0.87% (inactive).

Regarding `C[C@]12CCC(=O)C=C1CCC1C2CC[C@@]2(C)C1CC[C@@]2(O)CC#N` (stereo not given in full), the inhibition is -0.45% (inactive).

Regarding `C[C@H]1CC[C@@]2(C)[C@@H](CC[C@@H]3[C@@H]2CC[C@]2(C)[C@@H](O)CC[C@@H]32)C1`, the inhibition is -8.56% (inactive).

Turning to `C[C@H]1OC[C@@H](C[N+](C)(C)C)O1`, the inhibition was 5.6% (inactive).

Consider `CC(C)(C)C(O)C(Oc1ccc(Cl)cc1)n1cncn1` (stereo not given), for which the inhibition is 7.17% (inactive).

Take `C[C@@H]1O[C@@H](O[C@H]2C[C@@H](O)[C@]3(CO)[C@H]4[C@H](O)C[C@]5(C)[C@@H](C6COC(=O)C6)CC[C@]5(O)[C@@H]4CC[C@]3(O)C2)[C@H](O)[C@H](O)[C@H]1O` (stereo not given in full): the inhibition is -5.57% (inactive).

On to `CC(=O)c1ccc(-c2ccccc2)cc1`, for which the inhibition is -0.36% (inactive).

As for `CCOC(=O)c1cc2c(cn1)[nH]c1ccccc12`, the inhibition is -6.1% (inactive).

Test system in the next test: not listed separately
The test is described as follows: cytosolic pH regulators acting via V-ATPase – S. cerevisiae, pHLuorin, HTS validation (AID 504600; in the data active = response above about 15%;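 also: plate controls were DMSO for no effect and reference compound for full effect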). To be noted: V-ATPase proton transport, at 10 µM, stronger effect = higher value.
Take `CN1C[C@H](CNC(=O)OCc2ccccc2)C[C@@H]2c3cccc4c3c(cn4C)C[C@H]21`: the response was -0.08% (inactive).

As to `C[N+]1(C)C2CCC1CC(OC(=O)C(CO)c1ccccc1)C2` (stereo not given), the response was -1.74% (inactive).

Regarding `CCC1(c2ccccc2)C(=O)N(COC)C(=O)N(COC)C1=O`, the response was -4.18% (inactive).

For `CCn1c(O)c(C(=O)CC2NCCc3ccccc32)c(=O)n(CC)c1=S` (stereo not given), the response was 1.26% (inactive).

Regarding `NC(=O)CN1CCCC1=O`, the response was 0.81% (inactive).

Regarding `Cc1ccsc1C(=O)C1CCCN(Cc2cc3ccccc3o2)C1` (stereo not given), the response is -0.26% (inactive).

With `CN1C2CCC1CC(OC(=O)c1ccc(Cl)cc1)C2` (stereo not given), the response was 2.46% (inactive).

Turning to `Cn1c(O)c(C=NCCc2c[nH]c3ccccc23)c(=O)n(C)c1=O`, the response was 3.13% (inactive).

For `CC12CN3CC(C)(CN(C1)C3c1cccs1)C2=O` (stereo not given), the response was -1.09% (inactive).

Turning to `[N-]=[N+]=CC(=O)OC[C@H](N)C(=O)O`, the response was 2.12% (inactive).

As for `COP(=O)(OC)C(O)C(Cl)(Cl)Cl` (stereo not given), the response is 0.81% (inactive).

As for `CC(C)[N+](C)(CCC(C(N)=O)(c1ccccc1)c1ccccc1)C(C)C`, the response is 0.78% (inactive).

As to `C[C@@]1(CO)[C@H](O)CC[C@@]2(C)[C@H]1CC[C@H]1C[C@@H]3C[C@@]12CC[C@]3(O)CO`, the response is 3.03% (inactive).

Consider `O=C1CCCC2=C1C(c1cccnc1)Nc1ccccc1N2` (stereo not given), for which the response was -6.46% (inactive).

Turning to `O=c1[nH]c(=S)n(-c2ccccc2)c(O)c1/C=N/N1CCCCC1c1cccnc1` (stereo not given), the response was 4.77% (inactive).

As for `Clc1ccc(C2NCCc3[nH]cnc32)cc1` (stereo not given), the response is 0.96% (inactive).

For the molecule `Cc1ccc(-n2c(C)cc(/C=C3/C(=O)NC(=O)N(C)C3=O)c2C)cc1`, the response is 5.34% (inactive).

As for `C[N+]1(C)CCc2cc3c(cc2[C@H]1[C@@H]1OC(=O)c2c1ccc1c2OCO1)OCO3`, the response was -7.78% (inactive) and 0.91% (inactive).

Turning to `COc1ccc(NC2=NCC(C)S2)cc1` (stereo not given), the response is 4.39% (inactive).

As to `CC12CN3CC(C)(CN(C1)C3c1cccs1)C2O` (stereo not given), the response was 1.19% (inactive).

Consider `O=C1NCCN2CCCC12` (stereo not given), for which the response was 113% (active).

Turning to `NNC(=O)c1ccc(Cl)cc1`, the response was 3.19% (inactive).

Turning to `CN1CCN(C(=O)OC2c3nccnc3C(=O)N2c2ccc(Cl)cn2)CC1` (stereo not given), the response is -1.22% (inactive).

`O=c1[nH]c2ccccc2n1C1CCN(CCCC(c2ccc(F)cc2)c2ccc(F)cc2)CC1`: the response is 73.1% (active).

As to `O=C1NC(=O)C2(Cc3ccccc3N3CCCC32)C(=O)N1c1ccc(Cl)cc1` (stereo not given), the response was 0.31% (inactive).

With `CC1CCC[C@H](O)CCCCCc2cc(O)cc(O)c2C(=O)O1` (stereo not given in full), the response was 6.16% (inactive).

Regarding `O=c1cccc2n1C[C@H]1C[C@@H]2CN2CCCC[C@@H]12`, the response is -3.47% (inactive).

In the case of `CC(=O)OC1C2CCC1C(N1CCCC1)CC2` (stereo not given), the response is -1.91% (inactive).

As to `CCOc1ccc(C2C(C#N)=C(N)Oc3c2c(=O)oc2ccccc32)cc1` (stereo not given), the response is -3.38% (inactive).

Take `COc1cc2c3cc1Oc1cc(ccc1O)C[C@@H]1c4c(cc(OC)c(O)c4Oc4ccc(cc4)C[C@H]3N(C)CC2)CCN1C`: the response was 1.91% (inactive).

Take `CN1CC[C@@]23CCCC[C@@H]2[C@@H]1Cc1ccc(O)cc13`: the response was -1.79% (inactive).

As for `O=c1c2ccccc2[se]n1-c1ccccc1`, the response is -0.76% (inactive).

Consider `CC[N+]1(C)CCCC(OC(=O)C(O)(c2ccccc2)c2ccccc2)C1` (stereo not given), for which the response was -0.49% (inactive).

In the case of `C[C@]12CCC(=O)C=C1CCC1C2CC[C@@]2(C)C1CC[C@@]2(O)CC#N` (stereo not given in full), the response is -1.52% (inactive).

Regarding `C[C@H]1CC[C@@]2(C)[C@@H](CC[C@@H]3[C@@H]2CC[C@]2(C)[C@@H](O)CC[C@@H]32)C1`, the response is 1.08% (inactive).

Take `C[C@H]1OC[C@@H](C[N+](C)(C)C)O1`: the response was 4.51% (inactive).

For the molecule `CC(C)(C)C(O)C(Oc1ccc(Cl)cc1)n1cncn1` (stereo not given), the response was -0.61% (inactive).

As for `C[C@@H]1O[C@@H](O[C@H]2C[C@@H](O)[C@]3(CO)[C@H]4[C@H](O)C[C@]5(C)[C@@H](C6COC(=O)C6)CC[C@]5(O)[C@@H]4CC[C@]3(O)C2)[C@H](O)[C@H](O)[C@H]1O` (stereo not given in full), the response was -2.1% (inactive).

With `CC(=O)c1ccc(-c2ccccc2)cc1`, the response was 1% (inactive).

Take `CCOC(=O)c1cc2c(cn1)[nH]c1ccccc12`: the response was -1.17% (inactive).

Values taken from PubChem BioAssay.
